# From PubChem BioAssay (EPA / NIEHS)
# Records with an inconclusive call do not appear. The source holds several records for some structures; these can differ, active in one and inactive in another. Calls of active or inactive are those of the source. Rule for the calls, unless noted: active = hit-call score of the fitted dose curve at least 0.9, where 1 is the maximum; inactive = score below 0.9.
# Legend:
# [1] = UKN5_HCS_SBAD2_neurite_outgrowth: University of Konstanz (UKN) Leist Lab Neurite Outgrowth Assay in human iPSC-derived immature Dorsal Root Ganglia Neurons (UKN5) (AID 2284070); settings: actives raise or lower the signal
# Summary of the method: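 Neurite outgrowth is quantified as calcein-AM-labelled neurite area in human iPSC-derived peripheral neurons treated for 24 h, starting 1 h after plating in medium with CHIR99021 (1.5 uM), SU5402 (5 uM) and DAPT (5 uM).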
# [2] = CCTE_Shafer_MEA_dev_AB: CCTE's Alamar Blue Assay for Cytotoxicity in the Neural Network Formation Assay, Shafer Lab (AID 2284083; active = hit-call score of the fitted dose curve at least 0.9, where 1 is the maximum;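 note: resazurin reduction fluorescence as viability of cultured neurons; twelve days of exposure from plating with re-dosing on DIV 5 and 9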)
# Summary of the method: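 Cytotoxicity companion to the developmental MEA: primary rat cortical neurons, 12-day exposure starting day 0, compound refreshed DIV 5 and 9; resazurin fluorescence, fitted against DMSO vehicle.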
# [3] = CCTE_Shafer_MEA_dev_mutual_information_norm: CCTE's Neural Network Formation Assay for Mutual Information Normalization, Shafer Lab (AID 2284091);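 for AC50: potency is for a decrease in mutual information relative to DMSO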
# Experimental: CCTE_Shafer_MEA_dev assay is conducted using Axion Biosystems 48 well microelectrode array (MEA) plates and Maestro recording system. Each well of the MEA plate contains a grid of 16 microelectrodes embedded in the culture surface. Electrically active cells, such as neurons, can be cultured over the electrodes, and electrical activity in these cells can be recorded extracellularly. The spontaneous firing of neurons is captured from each electrode on a microsecond timescale providing both temporally and spatially precise data. […] The CCTE_Shafer_MEA_dev assay uses primary cultures of rat cortical neurons. Recordings are made on days post-plating 5, 7, 9 and 12. As these cultures mature over time, neural networks develop functional activity and form cohesive networks in which electrical activity can be highly coordinated. CCTE_Shafer_MEA_dev_mutual_information_norm is 1 of 19 assay components of the CCTE_Shafer_MEA_dev assay. It is a measure of shared information between electrodes during a recording in a microelectrode array (MEA) using Axion Biosystems Maestro 768 channel amplifier with the AxIS adaptive spike detector. To collapse across multiple recordings made on days post-plating 5, 7, 9 and 12, the trapezoidal area-under-the-curve of the component is calculated.Data from the assay component CCTE_Shafer_MEA_dev_mutual_information_norm was analyzed into 1 assay endpoint. This assay endpoint, CCTE_Shafer_MEA_dev_mutual_information_norm, was analyzed in the negative analysis fitting direction relative to DMSO as the negative control and baseline of activity. Using a type of functional reporter, gain or loss-of-signal activity can be used to understand electrical activity.
# On the day prior to culture, each well was coated thoroughly with 150 uL of 0.05% polyethyleneimine (PEI, Sigma Cat P3143) in 50 mM HEPES (Sigma Cat H7523) at a pH of 8. The plate was incubated at 37C for one hour. PEI was rinsed out with 500 uL of sterile water three times. Plates were stored at 4C until the day of culture. This culture was plated at a seeding density of 1.5 x 10^5 cells/well on a 48-well MEA plate, prepared as described above. Cells were administered via a 25 uL media/laminin ([…]; Sigma Cat L2020-1MG) drop directly onto the microelectrode array, as adding the cells with the laminin results in better attachment than pre-coating with laminin. After 2 hours, an additional 475 uL of cortical media was added and the cells returned to the incubator. Exposure starts at day 0 of plating and is continued over twelve days of network development until the experiment is terminated. Cells are fed with fresh medium on DIV 5 and 9, following the recordings on those days. The entire volume of media in the well is exchanged and any vehicle or compound treatment is renewed. Complete details are found in OP-NHEERL/ISTD/SBB/TJS/2015-03-r0 (available on request, email shafer.tim@epa.gov). Measurement of the electrical activity is non-invasive, and recordings can be made from the same plate over multiple different days of the culture. In cortical neurons, this allows for the measurement of extracellular action potentials over the period during which networks form in the MEA plate.
# [4] = CCTE_Shafer_MEA_dev_correlation_coefficient_mean: CCTE's Neural Network Formation Assay for Mean Correlation Coefficient, Shafer Lab (AID 2284093);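 for AC50: well mean pairwise spike train correlation integrated as AUC over recording days 5 to 12; potency fitted for loss of correlation relative to DMSO vehicle wells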
# Summary of the method: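 Extracellular firing from rat cortical networks on 48-well MEAs, DMSO-referenced, negative fitting direction. Compound present from plating to DIV12; mean pairwise correlation per well integrated over DIV5–12 recordings by trapezoidal AUC.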
# [5] = UKN2_HCS_IMR90_neural_migration: University of Konstanz (UKN) Leist Lab Neural Crest Cell Migration Assay in human induced IMR90 Pluripotent Stem Cells (UKN2) (AID 2284204); settings: actives raise or lower the signal
# Experimental: UKN2_HCS_IMR90 is a cell-based, multiplexed-readout assay screening for neural crest cell migration and cell viability that uses IMR90 (neural crest cells differentiated from iPSC), a human embryo cell line, with measurements taken at […] after chemical dosing in a microplate: 96-well plate. UKN2, also known as cMINC, is an assay that uses IMR90 cells (neural crest cells differentiated from iPSC) as a model of neural crest cell migration. 24 hr after cell seeding, cell migration was initiated and proceeded for 24 hr. Then, chemical was applied, and after 24 hr of exposure migration and viability were assessed using high-content imaging of cells stained with calcein-AM and Hoechst H-33342.UKN2_HCS_IMR90_neural_migration is an assay component measured from the UKN2_HCS_IMR90 assay. It is designed to make measurements of neural crest cell migration, a form of morphology reporter, as detected with Fluorescence intensity signals by HCS Fluorescent Imaging.The assay endpoint UKN2_HCS_IMR90_neural_migration was analyzed with bidirectional fitting relative to DMSO as the negative control and baseline of activity. Using a type of morphology reporter, gain or loss-of-signal activity can be used to understand developmental effects. To generalize the intended target to other relatable targets, this assay endpoint is annotated to the neurodevelopment intended target family, where the subfamily is neural crest cell migration.
# The wells are coated with PLO/laminin/fibronectin. Then, silicone stoppers are placed into the wells of a 96-well plate. Cells are seeded around the stoppers and allowed to attach for 24 hours. Day 0: The silicone stoppers are removed and the medium is replaced with pre-warmed, fresh N2-S medium containing the cytokines EGF and FGF. Cells are allowed to migrate into the cell free area. Day 1: 25 ul of the 5x concentrated toxicants are added to the wells. The cells plus toxicants are incubated for 24 h. […] Quantification of migration and viability is done by high content imaging analysis.
# [6] = UKN4_HCS_LUHMES_neurite_outgrowth: University of Konstanz (UKN) Leist Lab Neurite Outgrowth Assay in human LUHMES cells (UKN4) (AID 2284206); settings: actives raise or lower the signal
# Summary of the method: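 Neurite area in dopaminergic-model LUHMES neurons is measured by high-content imaging of calcein-AM after 24 h treatment starting shortly after day-2 replating; Hoechst staining tracks viability.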
# [7] = IUF_NPC1b_proliferation_BrdU_72hr: Leibniz Research Institute for Environmental Medicine (IUF) 72-hour Neural Progenitor Cell Bromodeoxyuridine (BrdU) Proliferation Assay (NPC1b) (AID 2284207)
# Experimental: IUF_NPC1 is a cell-based, multiplexed assay that uses hNPC, a human primary neural progenitor cells, with measurements taken at 72 hours after chemical dosing in a 96-well plate. Human neural progenitor cells (hNPC) are generated from human fetal brain cortex at gestational week (GW) 16-19. Grown in suspension culture and under proliferative conditions (proliferation media and growth factors), these cells represent neural progenitor cell proliferation. In the NPC1 assay, hNPC's are exposed to the test compound for 72h. Cell proliferation is assessed as an increase in sphere area using automated phase contrast imaging and as incorporation of Bromodeoxyuridine (BrdU) during DNA synthesis using a luminescence-based cell proliferation ELISA. In parallel, the cell viability is assessed using an alamar blue viability assay and the cytotoxicity using a lactate dehydrogenase dependent membrane integrity assay.IUF_NPC1b_proliferation_BrdU_72hr is one of 4 assay components measured from the IUF_NPC1 assay. It is designed to measure cell proliferation as assessed by the incorporation of Bromodeoxyuridine (BrdU) in the last 16 h of a 72 h compound exposure using a luminescence-based cell proliferation ELISA.Data from the IUF_NPC1b_proliferation_BrdU component was analyzed at the endpoint IUF_NPC1b_proliferation_BrdU in the positive analysis fitting direction relative to DMSO as the negative control and baseline of activity. Using a type of growth reporter, gain or loss-of-signal activity can be used to understand cell proliferation effects.
# After the cell expansion period, the cells are cultured for up to four weeks in which they are passaged every week. Between one to three days after passaging, depending on the size chosen for passaging, spheres at a size of 0.3 mm are used in the assay. For the assessment of neural progenitor cell proliferation, the spheres are plated in poly-Hema coated 96-well U-bottom plates filled with proliferation medium containing growth factors (EGF and FGF). One 0.25 - 0.35 mm big sphere is plated in the middle of each well. Within 3 days NPCs proliferate and grow in size. Cultivation during the test method is performed at 37C and 5% CO2 at a pH of 7.2-7.6. As a positive control, spheres are cultivated in the absence of growth factors (EGF and FGF), which dramatically reduces proliferation. Exposure starts on the plating day (day 0) and is continued over three days, without chemical renewal, until the experiment is terminated. The assay is terminated by the assessment of cell viability, cytotoxicity, and proliferation by BrdU. All endpoints are generated from the same experimental run and from each well/sphere in the 96-well plate.
# [8] = IUF_NPC1a_proliferation_area_72hr: Leibniz Research Institute for Environmental Medicine (IUF) 72-hour Neural Progenitor Cell Proliferation Area Assay (NPC1a) (AID 2284208)
# Summary of the method: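 Measured in 3D suspension: each well held one primary hNPC sphere grown with EGF and FGF at pH 7.2-7.6. Compound stayed on for 72 h, then area was imaged; spheres lacking growth factors defined reduced proliferation.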
# [9] = CCTE_Shafer_MEA_acute_AB: CCTE's Alamar Blue Assay for Cytotoxicity in the Neural Acute Assay, Shafer Lab (AID 2284069; active = hit-call score of the fitted dose curve at least 0.9, where 1 is the maximum;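 note: active compounds lower the viability signal compared with DMSO wells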)
# Summary of the method: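 Cytotoxicity endpoint for acute MEA exposures of primary rat cortical neurons on day 13 or 15. Resazurin reduction is read fluorescently at 544/590 nm, with DMSO as the negative-control baseline.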
# [10] = CCTE_Shafer_MEA_acute_LDH: CCTE's Lactate Dehydrogenase Assay for Cytotoxicity in the Neural Acute Assay, Shafer Lab (AID 2284086; active = hit-call score of the fitted dose curve at least 0.9, where 1 is the maximum;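 note: active means LDH release rises above DMSO vehicle level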)
# Summary of the method: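 Cytotoxicity readout: spectrophotometric LDH activity in supernatant of rat primary cortical neurons, post-plating day 13 or 15, sampled after 40 min compound exposure; signal gain relative to DMSO baseline.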
structure (smiles),measurement,setting,value
CC(C)Cc1ccc(C(C)C(=O)O)cc1 (stereo not given),outcome,[1],inactive
same,AC50,[2],2.98 µM (active)
same,AC50,[3],3.62 µM (active)
same,outcome,[4],inactive
same,outcome,[5],inactive
same,outcome,[6],inactive
same,outcome,[7],inactive
same,outcome,[8],inactive
C[C@]12CC[C@@H]3c4ccc(O)cc4CC[C@H]3[C@@H]1CC[C@@H]2O,AC50,[2],6.6 µM (active)
same,outcome,[2],inactive
same,outcome,[3],inactive
same,outcome,[4],inactive
CC/C(=C(\c1ccccc1)c1ccc(OCCN(C)C)cc1)c1ccccc1,outcome,[9],inactive
same,AC50,[2],5 µM (active)
same,AC50,[3],0.196 µM (active)
same,AC50,[4],3.76 µM (active)
CCCCC(CC)COC(=O)COc1ccc(Cl)cc1C (stereo not given),outcome,[3],inactive
same,outcome,[4],inactive
same,outcome,[5],inactive
same,AC50,[7],0.0137 µM (active)
same,outcome,[8],inactive
N[C@@H](CCC(=O)O)C(=O)O,outcome,[2],inactive
same,outcome,[10],inactive
same,outcome,[3],inactive
same,outcome,[4],inactive
same,outcome,[7],inactive
same,outcome,[8],inactive
CCCCN(CCO)CCO,outcome,[9],inactive
CC(C)(CO)CO,outcome,[9],inactive
same,outcome,[10],inactive
CCCO[Si](OCCC)(OCCC)OCCC,outcome,[10],inactive
CCn1cc(C(=O)O)c(=O)c2ccc(C)nc21,outcome,[10],inactive
N#CCCNCCC#N,outcome,[3],inactive
same,outcome,[4],inactive
c1ccc2scnc2c1,outcome,[3],inactive
same,outcome,[4],inactive
same,outcome,[5],inactive
same,AC50,[7],10 µM (active)
same,outcome,[8],inactive
CC(=O)c1ccc(C)cc1,outcome,[10],inactive
O=C(c1ccc(OCCN2CCCCC2)cc1)c1c(-c2ccc(O)cc2)sc2cc(O)ccc12,outcome,[9],inactive
same,outcome,[10],inactive
CCCCOCCOCCO,outcome,[10],inactive
c1ccc(OCCOc2ccccc2)cc1,outcome,[9],inactive
same,outcome,[10],inactive
